Results filed as inconclusive are left out. Activity calls are given as the source filed them. The calls were made as follows: active = hit-call score of the fitted dose curve at least 0.9, where 1 is the maximum; inconclusive = response in the unintended direction; inactive = score below 0.9.
Legend:
[1] = TOX21_p53_BLA_p2_viability: Viability Assessment in the Tox21 HCT-116 p53 Agonism Beta-lactamase Assay, Phase 2 (AID 2283591);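 also: compound exposure lasted 16 h at 37 °C; actives lower the ATP signal meaning cytotoxicity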
In short: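 HCT116 p53-bla cells, 4000/well, dosed after 5 h plating (217-fold dilution of DMSO stocks) and incubated 16 h at 37C. Viability taken as cellular ATP by CellTiter-Glo luminescence after 30 min RT; signal loss marks cytotoxicity.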

[2] = target: Cellular tumor antigen p53 (Homo sapiens) (UniProt P04637); experiment: TOX21_p53_BLA_p2_ratio: Tox21 HCT-116 p53 Agonism Beta-lactamase Assay, Ratio, Phase 2 (AID 2283592)
Sequence of Cellular tumor antigen p53 (Homo sapiens) (P04637 whole entry, looked up): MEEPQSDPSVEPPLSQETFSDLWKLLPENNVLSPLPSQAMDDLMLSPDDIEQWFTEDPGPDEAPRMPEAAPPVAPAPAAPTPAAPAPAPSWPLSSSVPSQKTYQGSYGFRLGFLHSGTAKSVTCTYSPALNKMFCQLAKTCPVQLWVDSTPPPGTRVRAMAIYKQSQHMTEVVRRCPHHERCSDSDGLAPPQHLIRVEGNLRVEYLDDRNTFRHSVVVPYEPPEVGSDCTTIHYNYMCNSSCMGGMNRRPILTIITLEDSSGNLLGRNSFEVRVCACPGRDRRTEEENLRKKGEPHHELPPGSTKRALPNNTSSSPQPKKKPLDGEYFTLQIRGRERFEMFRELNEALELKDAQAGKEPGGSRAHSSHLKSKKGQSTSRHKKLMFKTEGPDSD
In short: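 Gain-of-signal p53 agonism was scored from the beta-lactamase FRET ratio (460/530 nm, 405 nm excitation) in HCT116 cells treated 16 h at 37C, 5% CO2, with DMSO serving as negative control and baseline.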

[3] = TOX21_p53_BLA_p3_viability: Viability Assessment in the Tox21 HCT-116 p53 Agonism Beta-lactamase Assay, Phase 3 (AID 2283593);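 also: cells exposed to compound for 16 h before reading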
In short: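 HCT116 cells, 4000/well, dosed 5 h after plating by pin transfer (217-fold dilution from DMSO stock) and incubated 16 h at 37C, 5% CO2. Viability read as ATP luminescence with CellTiter-Glo after 30 min at room temperature.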

[4] = TOX21_p53_BLA_p4_viability: Viability Assessment in the Tox21 HCT-116 p53 Agonism Beta-lactamase Assay, Phase 4 (AID 2283597);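 also: hits lower the luminescence signal meaning cytotoxicity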
In short: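 Following a 16 h exposure at 37C, the treated HCT116 wells were first read for the FRET ratio. They were then lysed with CellTiter-Glo, and ATP luminescence was recorded after 30 min at room temperature.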

[5] = TOX21_p53_BLA_p5_viability: Viability Assessment in the Tox21 HCT-116 p53 Agonism Beta-lactamase Assay, Phase 5 (AID 2283600)
In short: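 After the 460/530 nm beta-lactamase measurement, the wells received an ATP-detection luciferase reagent; signal was read 30 min later at RT. Compound treatment lasted 16 h on cells pre-incubated 5 h post-seeding.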

[6] = target: Cellular tumor antigen p53 (Homo sapiens) (UniProt P04637); experiment: TOX21_p53_BLA_p4_ratio: Tox21 HCT-116 p53 Agonism Beta-lactamase Assay, Ratio, Phase 4 (AID 2283601)
In short: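 HCT-116 p53 beta-lactamase reporter cells (4000/well) preincubated 5 h, then compound (217-fold dilution of DMSO stock) for 16 h at 37C. CCF4-AM substrate added 2 h at room temperature; 460/530 nm emission ratio fitted upward versus DMSO.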

[7] = target: Cellular tumor antigen p53 (Homo sapiens) (UniProt P04637); experiment: TOX21_p53_BLA_p5_ratio: Tox21 HCT-116 p53 Agonism Beta-lactamase Assay, Ratio, Phase 5 (AID 2283599)
In short: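 HCT-116 p53-bla cells (4000/well) plated 5 h, dosed with compound (217-fold DMSO dilution) for 16 h at 37 C; CCF4-AM substrate 2 h at room temperature. Activity is the 460/530 nm emission ratio (405 nm excitation), fitted in gain-of-signal direction versus DMSO.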

[8] = target: Cellular tumor antigen p53 (Homo sapiens) (UniProt P04637); experiment: TOX21_p53_BLA_p3_ratio: Tox21 HCT-116 p53 Agonism Beta-lactamase Assay, Ratio, Phase 3 (AID 2283596)
In short: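 HCT116 p53-bla cells (4000/well) given compound in DMSO (217-fold dilution) after 5 h, incubated 16 h at 37C. CCF4-AM substrate 2 h at room temperature; 460/530 nm emission ratio, gain fitted against DMSO.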

[9] = target: Thyroid hormone receptor alpha (Rattus norvegicus) + Thyroid hormone receptor beta (Rattus norvegicus) (UniProt P18113+P63059); experiment: TOX21_TR_LUC_GH3_Antagonist_Followup: Tox21 GH3 Thyroid Hormone Receptor Antagonism Luciferase Follow-Up Assay (AID 2283942)
In short: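 Antagonist mode: GH3 cells seeded 1,500/well, compounds at 15 concentrations (92 uM to 5nM final) plus T3 at 1.0 nM final, 24 h at 37C. Luciferase read with ONE-Glo after 30 min at room temperature.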

THRB (gene 7068) [10] = target: THRB (gene 7068) (UniProt P10828); experiment: TOX21_TRB_BLA_Antagonist_Followup_ratio: Tox21 Thyroid Hormone Receptor beta Antagonism Beta-lactamase (BLA) Follow-Up Assay, Ratio (AID 2283958)
Sequence of THRB (gene 7068) (P10828 whole entry, looked up, the tested form may be a part): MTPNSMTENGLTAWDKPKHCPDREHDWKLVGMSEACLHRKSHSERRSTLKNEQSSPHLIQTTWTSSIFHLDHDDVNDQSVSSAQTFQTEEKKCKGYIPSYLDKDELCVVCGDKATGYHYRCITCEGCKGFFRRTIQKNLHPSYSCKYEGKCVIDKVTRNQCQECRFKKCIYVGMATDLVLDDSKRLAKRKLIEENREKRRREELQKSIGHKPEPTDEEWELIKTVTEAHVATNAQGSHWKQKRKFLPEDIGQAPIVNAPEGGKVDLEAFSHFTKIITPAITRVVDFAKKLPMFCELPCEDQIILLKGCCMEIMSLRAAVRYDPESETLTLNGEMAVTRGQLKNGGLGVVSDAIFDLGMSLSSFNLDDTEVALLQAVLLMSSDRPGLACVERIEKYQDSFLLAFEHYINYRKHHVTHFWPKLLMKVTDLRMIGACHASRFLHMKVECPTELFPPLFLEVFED
In short: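 HEK293T cells with a GAL4-TRb LBD fusion and UAS-bla reporter, 3,000 cells/well in phenol red-free DMEM with 2% charcoal-stripped FBS. Exposed 18 h at 37C to 11 concentrations in triplicate; CCF4 460:530 nm ratio after 2 h, DMSO-referenced.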

THRB (gene 7068) [11] = target: THRB (gene 7068) (UniProt P10828); experiment: TOX21_TRB_COA_Antagonist_Followup_ratio: Tox21 Thyroid Hormone Receptor beta Antagonism through Coactivator Recruitment Follow-Up Assay, Ratio (AID 2283967)
In short: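 Cell-free TR-FRET: GST-TRb LBD (5.0 nM) with fluorescein-SRC-2 peptide (200 nM) and Tb anti-GST antibody (2 nM), 0.10% BSA. 520:495 nm emission ratio normalized to DMSO (0%) and T3 (100%).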

[12] = target: Retinoic acid receptor RXR-alpha (Homo sapiens) (UniProt P19793); experiment: TOX21_TR_RXR_BLA_Antagonist_Followup_ratio: Tox21 Thyroid Hormone Receptor beta Retinoid X Receptor alpha (RXRa) Antagonism Beta-lactamase (BLA) Follow-Up Assay, Ratio (AID 2283972)
Sequence of Retinoic acid receptor RXR-alpha (Homo sapiens) (P19793 whole entry, looked up): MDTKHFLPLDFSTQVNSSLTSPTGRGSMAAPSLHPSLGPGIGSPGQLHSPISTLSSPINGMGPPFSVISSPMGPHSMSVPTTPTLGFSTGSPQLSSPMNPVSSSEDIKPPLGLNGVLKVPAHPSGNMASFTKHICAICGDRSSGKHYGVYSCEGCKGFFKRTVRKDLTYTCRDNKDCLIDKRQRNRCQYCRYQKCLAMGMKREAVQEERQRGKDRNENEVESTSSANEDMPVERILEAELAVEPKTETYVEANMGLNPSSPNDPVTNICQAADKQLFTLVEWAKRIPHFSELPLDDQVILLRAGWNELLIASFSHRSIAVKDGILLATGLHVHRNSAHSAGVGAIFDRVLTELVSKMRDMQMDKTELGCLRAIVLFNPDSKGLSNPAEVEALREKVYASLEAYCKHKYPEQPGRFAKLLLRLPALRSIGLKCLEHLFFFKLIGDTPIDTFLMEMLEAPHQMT
In short: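 After 5 h attachment at 37C, HEK293T RXRa-bla cells (2,500/well, 2% charcoal-stripped FBS, no phenol red) received compounds at 11 concentrations in triplicate for 16 h. Beta-lactamase read as 460:530 nm ratio after 2 h RT substrate loading.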

[13] = TOX21_TR_RXR_BLA_Antagonist_Followup_viability: Viability Assessment in the Tox21 Thyroid Hormone Receptor beta Retinoid X Receptor alpha (RXRa) Antagonism Beta-lactamase (BLA) Follow-Up Assay (AID 2283979)
In short: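 RXRa-bla HEK293T cells (2,500/well, phenol red-free DMEM, 2% charcoal-stripped FBS) were attached 5 h, then exposed to compounds at 11 concentrations in triplicate for 16 h at 37C. Viability measured by CellTiter-Glo ATP luminescence, bidirectional fitting versus DMSO.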

Measured: AC50

O=C(O)CBr
inactive: [1] | [2] | [3] | [4] | [5] | [6]

CC(=O)OC1(c2ccccc2)CCN(CCc2ccccc2)CC1
inactive: [1] | [2] | [3] | [4] | [6]

CNCC(O)c1ccc(O)cc1 (stereo not drawn)
inactive: [1] | [2] | [3] | [4] | [7] | [5] | [6]

CC(=O)[C@H]1CC[C@H]2[C@@H]3CC[C@H]4C[C@](C)(O)CC[C@]4(C)[C@H]3CC[C@]12C
inactive: [1] | [2] | [3] | [4] | [7] | [6]

CCOP(=S)(OCC)Oc1cc(C)nc(N(CC)CC)n1
inactive: [1] | [2] | [3] | [4] | [5] | [6]

CC(C)(C)NCC(O)c1cc(Cl)c(N)c(Cl)c1 (stereo not drawn)
inactive: [1] | [2] | [3] | [8] | [6]

OC(c1ccccc1)(c1ccccc1)C1CN2CCC1CC2 (stereo not drawn)
inactive: [1] | [2] | [3] | [4] | [7] | [5] | [6]

COC1=CC(=O)O[C@@H](/C=C/c2ccc3c(c2)OCO3)C1
inactive: [1] | [2] | [3] | [4] | [7] | [5] | [6] | [9] | THRB (gene 7068) [10] | THRB (gene 7068) [11] | [12] | [13]

C#C[C@]1(OC(=O)CCCCCC)CC[C@H]2[C@@H]3CCC4=CC(=O)CC[C@@H]4[C@H]3CC[C@@]21C
active: [1] 8.02 µM | [3] 23 µM
inactive: [2] | [4] | [7] | [5] | [6]

c1ccc(C2CC2)c(OCC2=NCCN2)c1
inactive: [1] | [2] | [3] | [4] | [7] | [5] | [6]

COc1cccc(C(=O)CCN[C@@H](C)[C@H](O)c2ccccc2)c1
inactive: [1] | [2] | [3] | [4] | [5] | [6]

CCN(CC)C(=O)[C@@H]1C=C2c3cccc4[nH]cc(c34)C[C@H]2N(C)C1
inactive: [1] | [2] | [3] | [4] | [7] | [5] | [6]

O=C1c2ccccc2C(=O)c2ccccc21
inactive: [1] | [2] | [3] | [4] | [5] | [6]

CCc1cc(OC)c(C[C@@H](C)N)cc1OC
inactive: [1] | [2] | [3] | [4] | [7] | [6]

Reference: PubChem BioAssay (EPA / NIEHS)
